Results published in PubChem BioAssay AID1159580 (chemical genetic matrix, 2015).
Several values for one entry are separate records, joined by “and”; a condition that tells them apart may be missing. Equal values may be shown once. The campaign covered roughly 5,500 compounds. About 2,000 (36%) were called active. Another 18% or so got no clear call; they are omitted. Cut-off read from the data, not from the text of the source: active = normalized growth mostly below about 0.91 (no sharp cut-off); inconclusive = no clear call, values can overlap the other calls; inactive = mostly above about 0.92. The list shows a part of the results.

Experiment: chemical genetic growth profiling, strain panel (AID 1159580);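 note: tested at 20 µM; growth read once vehicle control cultures reached saturation at 30 °C; 1 = growth at the plate median or of vehicle wells; lower values mean less growth of the strain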
Settings: S. cerevisiae deletion strains, growth OD

Measured: normalized growth

CC1CCC2(OC1)OC1CC3C4CCC5C[C@@H](O)CCC5(C)C4=CCC3(C)C1[C@@H]2C (stereo partly drawn)
inactive: locus YAL021C, strain ccr4, hits give low values 1 | locus YAL026C, strain drs2, hits give low values 0.999 | locus YAL030W, strain snc1, hits give low values 1.02 | locus YBL061C, strain skt5, hits give low values 1.01 | locus YBR009C, strain hhf1, hits give low values 1.01 | locus YBR021W, strain FUR4, hits give low values 1.13 | locus YBR023C, strain chs3, hits give low values 1.01 | locus YBR171W, strain sec66, hits give low values 0.995 | locus YBR229C, strain ROT2, hits give low values 0.991 | locus YBR231C, strain swc5, hits give low values 0.997 | locus YBR279W, strain paf1, hits give low values 1 | locus YCL011C, strain gbp2, hits give low values 0.991 | locus YCL016C, strain dcc1, hits give low values 1 | locus YCL029C, strain bik1, hits give low values 0.972 | locus YCL069W, strain vba3, hits give low values 0.994 | locus YCR088W, strain abp1, hits give low values 1.01 | locus YDL005C, strain med2, hits give low values 1.02 | locus YDL035C, strain GPR1, hits give low values 1.01 | locus YDL040C, strain nat1, hits give low values 0.994 | locus YDL074C, strain BRE1, hits give low values 1.01 | locus YDL101C, strain DUN1, hits give low values 0.985 | locus YDL185W, strain tfp1, hits give low values 0.948 | locus YDL192W, strain arf1, hits give low values 0.985 | locus YDR001C, strain nth1, hits give low values 0.997 | locus YDR069C, strain doa4, hits give low values 1.01 | locus YDR101C, strain arx1, hits give low values 1.01 | locus YDR137W, strain rgp1, hits give low values 1.04 | locus YDR159W, strain sac3, hits give low values 1.01 | locus YDR162C, strain NBP2, hits give low values 1.01 | locus YDR195W, strain ref2 0.931 | locus YDR297W, strain sur2, hits give low values 0.998 | locus YDR318W, strain mcm21, hits give low values 0.979 | locus YDR334W, strain swr1, hits give low values 1.01 | locus YDR335W, strain msn5, hits give low values 1 | locus YDR388W, hits give low values 0.966 | locus YDR392W, strain spt3, hits give low values 0.994 | locus YDR502C, strain sam2, hits give low values 0.974 | locus YEL003W, strain gim4, hits give low values 1 | locus YEL037C, strain rad23, hits give low values 1 | locus YEL061C, strain CIN8 (second series), hits give low values 0.993 | locus YEL061C, strain CIN8, hits give low values 0.996 | locus YER015W, strain faa2, hits give low values 1 | locus YER016W, strain bim1, hits give low values 1 | locus YER110C, hits give low values 0.959 | locus YER111C, strain swi4, hits give low values 0.994 | locus YER155C, strain BEM2 (second series), hits give low values 0.994 | locus YER155C, strain BEM2, hits give low values 1.01 | locus YER167W, strain BCK2, hits give low values 1.01 | locus YFR010W, strain ubp6, hits give low values 1 | locus YGL078C, strain dbp3, hits give low values 0.948 | locus YGL086W, strain mad1, hits give low values 0.998 | locus YGL167C, strain pmr1, hits give low values 1.01 | locus YGL173C, strain kem1, hits give low values 1.01 | locus YGL227W, strain vid30, hits give low values 0.986 | locus YGL240W, strain doc1, hits give low values 1.01 | locus YGL248W, strain PDE1, hits give low values 0.999 | locus YGL253W, strain hxk2, hits give low values 0.99 | locus YGR135W, strain pre9, hits give low values 0.958 | locus YGR252W, strain gcn5, hits give low values 1.01 | locus YHR013C, strain ard1, hits give low values 0.998 | locus YHR027C, strain rpn1, hits give low values 0.989 | locus YHR030C, strain SLT2, hits give low values 0.972 and 1.02 | locus YHR079C, strain IRE1 (second series), hits give low values 0.983 | locus YHR079C, strain IRE1, hits give low values 1.01 | locus YHR094C, strain hxt1, hits give low values 0.973 | locus YHR129C, strain ARP1, hits give low values 0.998 | locus YHR142W, strain chs7, hits give low values 0.995 | locus YHR200W, strain rpn10, hits give low values 0.986 | locus YIL066C, strain RNR3, hits give low values 1 | locus YIL073C, strain SPO22, hits give low values 0.937 | locus YIL125W, strain kgd1, hits give low values 0.982 | locus YIR030C, strain dcg1, hits give low values 0.991 | locus YJL092W, strain hpr5, hits give low values 0.993 | locus YJL095W, strain BCK1 (second series), hits give low values 1.02 | locus YJL095W, strain BCK1, hits give low values 0.982 and 1.02 | locus YJL115W, strain asf1, hits give low values 0.986 | locus YJL129C, strain trk1, hits give low values 1.01 | locus YJL134W, strain LCB3, hits give low values 0.987 | locus YJL154C, strain vps35, hits give low values 1 | locus YJL164C, strain tpk1, hits give low values 1.01 | locus YJL166W, strain qcr8, hits give low values 1 | locus YJL168C, strain set2, hits give low values 0.984 | locus YJL187C, strain SWE1 (second series), hits give low values 0.986 | locus YJL187C, strain SWE1, hits give low values 1.01 | locus YJR043C, strain POL32, hits give low values 1.02 | locus YJR066W, strain TOR1, hits give low values 0.945 | locus YKL009W, strain mrt4, hits give low values 0.988 | locus YKL068W, hits give low values 0.97 | locus YKL085W, strain MDH1 (second series), hits give low values 0.978 | locus YKL085W, strain MDH1, hits give low values 0.978 | locus YKL160W, strain elf1, hits give low values 0.992 | locus YKL190W, strain CNB1, hits give low values 0.992 | locus YKR001C, strain vps1, hits give low values 0.983 | locus YKR026C, strain gcn3, hits give low values 1 | locus YKR091W, strain srl3, hits give low values 1.01 | locus YLL001W, strain dnm1, hits give low values 1.01 | locus YLL026W, hits give low values 0.992 | locus YLL041C, strain sdh2, hits give low values 0.992 | locus YLR027C, strain aat2, hits give low values 0.985 | locus YLR039C, strain RIC1, hits give low values 1.01 | locus YLR058C, strain SHM2, hits give low values 0.973 | locus YLR102C, strain apc9, hits give low values 0.974 | locus YLR113W, strain HOG1, hits give low values 0.992 | locus YLR221C, strain rsa3, hits give low values 1 | locus YLR258W, strain gsy2, hits give low values 0.994 | locus YLR262C, strain YPT6 (second series), hits give low values 1.1 | locus YLR262C, strain YPT6, hits give low values 1.04 | locus YLR268W, strain sec22, hits give low values 0.999 | locus YLR320W, strain mms22, hits give low values 1 | locus YLR330W, strain CHS5, hits give low values 0.993 | locus YLR342W, strain FKS1 (second series), hits give low values 1.05 | locus YLR342W, strain FKS1, hits give low values 1.05 | locus YLR357W, strain rsc2, hits give low values 1 | locus YLR370C, strain arc18, hits give low values 1.02 | locus YLR371W, strain rom2, hits give low values 0.978 | locus YLR384C, strain iki3, hits give low values 1.01 | locus YLR418C, strain cdc73, hits give low values 0.977 | locus YML016C, strain PPZ1, hits give low values 1.01 | locus YML032C, strain rad52, hits give low values 0.964 | locus YML120C, strain ndi1, hits give low values 0.99 | locus YML124C, strain tub3, hits give low values 0.98 | locus YMR058W, strain fet3, hits give low values 0.983 | locus YMR078C, strain ctf18, hits give low values 0.98 | locus YMR125W, strain sto1, hits give low values 0.995 | locus YMR129W, hits give low values 0.997 | locus YMR205C, strain PFK2, hits give low values 0.997 | locus YMR223W, strain ubp8, hits give low values 0.994 | locus YMR231W, strain pep5, hits give low values 0.998 | locus YMR263W, strain SAP30, hits give low values 0.982 | locus YMR307W, strain GAS1, hits give low values 1.27 | locus YNL067W, strain RPL9B, hits give low values 0.974 | locus YNL071W, strain lat1, hits give low values 1.02 | locus YNL183C, strain NPR1, hits give low values 0.963 | locus YNL209W, strain ssb2, hits give low values 1 | locus YNL233W, strain BNI4, hits give low values 0.99 | locus YNL248C, strain rpa49, hits give low values 1.01 | locus YNL250W, strain rad50, hits give low values 0.959 | locus YNL271C, strain bni1, hits give low values 0.983 | locus YNL298W, strain CLA4, hits give low values 0.98 | locus YNL307C, strain MCK1, hits give low values 0.982 | locus YNL322C, strain KRE1 (second series), hits give low values 0.986 | locus YNL322C, strain KRE1, hits give low values 1 | locus YNR049C, strain mso1, hits give low values 1.01 | locus YNR052C, strain pop2, hits give low values 0.981 | locus YOL012C, strain htz1 0.809 | locus YOL147C, strain pex11, hits give low values 0.98 | locus YOR001W, strain rrp6, hits give low values 1.01 | locus YOR061W, strain CKA2, hits give low values 1 | locus YOR069W, strain VPS5, hits give low values 0.981 | locus YOR070C, strain gyp1, hits give low values 1.01 | locus YOR080W, strain dia2, hits give low values 1.01 | locus YOR083W, strain WHI5, hits give low values 1 | locus YOR106W, strain vam3, hits give low values 1.02 | locus YOR136W, strain idh2, hits give low values 0.983 | locus YOR144C, strain elg1, hits give low values 0.979 | locus YOR184W, strain ser1, hits give low values 0.996 | locus YOR231W, strain MKK1, hits give low values 1 | locus YOR265W, strain rbl2, hits give low values 0.999 | locus YOR270C, strain vph1, hits give low values 1.04 | locus YOR290C, strain snf2, hits give low values 1 | locus YOR316C, strain cot1, hits give low values 0.959 | locus YPL051W, strain arl3, hits give low values 0.997 | locus YPL055C, strain LGE1, hits give low values 1.02 | locus YPL078C, strain atp4, hits give low values 0.991 | locus YPL106C, strain sse1, hits give low values 0.995 | locus YPL240C, strain hsp82, hits give low values 1.01 | locus YPL241C, strain CIN2, hits give low values 0.989 | locus YPL256C, strain CLN2, hits give low values 0.983 | locus YPR119W, strain clb2, hits give low values 0.985 | locus YPR141C, strain kar3, hits give low values 0.962 | locus YPR163C, strain tif3, hits give low values 0.954 | locus YPR167C, strain met16, hits give low values 0.989 | strain wtn01, hits give low values 0.986
